# About 13,000 (27%) of roughly 48,000 compounds showed an effect of 50% or more. This is one part of the list.
# System: Wolbachia pipientis
# Assay: Anti-Wolbachia Cell-Based Screen
# Type: functional
# Set-up: scale not given: in the data most compounds retested in dose-response had high values
# Conditions: 5 µM
row,SMILES,Percent Effect
1,COc1ncc(CN2CCCC2c2[nH]ncc2C(=O)N(C)C)cn1 (stereo not drawn),107.3%
2,c1cc(-c2cnccn2)cc(-c2ccn(CCCN3CCCCC3)n2)c1,-2.928%
3,CC1CCN(C(=O)CSCc2noc(C(C)C)n2)CC1,-0.6667%
4,O=C(CCc1cc(O)no1)N1CCCC(COc2ccccc2F)C1 (stereo not drawn),-3.381%
5,O=C1C(Nc2ccc3nccnc3n2)CCN1c1ccccc1F (stereo not drawn),-13.15%
6,Cc1ccsc1C(=O)N1CCCc2c(c(=O)n(C)n2C)C1,9.7%
7,Cc1cnn(C2CCCN(C(=O)CCc3cscn3)C2)c1 (stereo not drawn),115.3%
8,COc1cccc(CN2C[C@@H](F)[C@@H](OCc3nc4cnccc4[nH]3)C2)c1,-9.076%
9,CC(=O)N1CCCC1C(=O)NCCOc1c(C)cccc1C (stereo not drawn),70.88%
10,CCC(C)(C)NC(=O)c1scnc1Cl,6.107%
11,CN(C)C[C@@H]1CN(C(=O)Cc2cccc(O)c2)C[C@@H]1CO,-7.089%
12,C=Cc1ccc(C(=O)N2CCCC(Nc3ccc(F)cc3)C2)cc1 (stereo not drawn),-17.89%
13,Cc1nc(Nc2ccc(Cl)cn2)sc1C(=O)NC(C)C,4.933%
14,Cn1ccc(CS(=O)(=O)Cc2ccccc2)cc1=O,-1.625%
15,CCOC(=O)CC(C)NC(=O)c1cn(Cc2ccccc2F)nn1 (stereo not drawn),-6.246%
16,CN1CCC(CCc2ccnc(Nc3cnccn3)c2)CC1,95.48%
17,CCc1ncnc2c1CCN(S(=O)(=O)CC)CC2,104.4%
18,Cc1noc(C)c1CNCC1COCc2c(-c3ccoc3)nnn2C1.O=C(O)C(F)(F)F (stereo not drawn),-8.022%
19,CC(O)CCN(C)S(=O)(=O)Cc1ccc(Br)cc1 (stereo not drawn),-1.579%
20,COC(=O)N1CCC(NC(=O)N2CCCC2c2ccsc2)CC1 (stereo not drawn),22.17%
21,O=C(Nc1ccccc1)C1CN(Cc2ccco2)CC12CCOCC2.O=C(O)C(F)(F)F (stereo not drawn),-4.746%
22,Clc1ccc(CNc2ccc(Cl)cn2)cc1,-12.24%
23,FC(F)(F)c1ccc(CN2CCN(Cc3cscn3)CC2)cc1,-5.816%
24,O=C1NCCO[C@H]2CN(C(=O)CCc3ccccc3Cl)CC[C@@H]12,-36.6%
25,CN(C)C1(CNC(=O)c2c(O)cc(Cl)cc2Cl)CCOCC1,85.78%
26,C[C@@H]1CN(C(=O)CCN2CCCC2)CC[C@@]1(O)C1CCOCC1,18.72%
27,N#CCCn1cnc2c(F)cc(Br)cc2c1=O,102.6%

row,SMILES,Percent Effect
1,Cn1cc(CNC2CCc3ncnn3C2)c(-c2cccnc2)n1 (stereo not drawn),-2.662%
2,Cl.Cl.O=C(NCc1cncc2c1CCN(C1CCOCC1)C2)c1ccco1,116%
3,O=C(O)C(F)(F)F.O=C1NC2(CCN(CC3CC3)CC2)CC1c1ccccc1 (stereo not drawn),-3.708%
4,O=C(C1CC1)N1CCC2(CCN(Cc3cccc(F)c3)CC2)CC1.O=C(O)C(F)(F)F,10.09%
5,c1ccc(Cc2nc(C3CC3)nn2-c2ccc3c(c2)OCCO3)nc1,5.106%
6,CN(Cc1n[nH]c2c1CCC2)C(=O)c1cccc(CCC(C)(C)O)c1,10.18%
7,CSCC(C)CNC(=O)N1CCSC(C)(C)C1 (stereo not drawn),-11.84%
8,CC(C)n1cnnc1CN1C(=O)CCc2ccccc21,-28.4%
9,CCN1CC2(CCN(Cc3nc(CSC)no3)CC2)CC1=O,-1.733%
10,Fc1ccc(F)c(CN2CCC(c3n[nH]c4ncccc34)CC2)c1.O=C(O)CC(O)(CC(=O)O)C(=O)O,96.71%
11,Cc1noc(CN(Cc2cccs2)C2CCS(=O)(=O)C2)n1 (stereo not drawn),99.33%
12,CC(C)N(C)Cc1cncc2c1CCN(C(=O)c1ccc[nH]1)C2.Cl.Cl,-17.08%
13,Cc1cc(CNC(=O)NCC(O)c2cccc(F)c2)no1 (stereo not drawn),-1.718%
14,O=C(NCc1ccccc1CO)Nc1ccc2c(c1)CCO2,11.78%
15,Cc1noc(C2CCN(C(=O)c3cc(Cl)c(Cl)n3C)CC2)n1,-8.55%
16,CC(C)C(=O)Nc1cccc(CNC(=O)CSCc2ccccn2)c1,119.7%
17,O=C(O)C(F)(F)F.O=S(=O)(c1cccs1)N1Cc2nc(CN3CCCCC3)oc2C1,109.1%
18,CCCc1n[nH]c(C2CN(C(=O)c3cncnc3C)CCO2)n1 (stereo not drawn),104.8%
19,CCOc1ccc(CN(C)C(=O)COc2ccc(C)nc2)cc1,-6.842%
20,CCn1cnnc1CNC(=O)NC(C)c1cccs1 (stereo not drawn),5.383%
21,N#Cc1cn[nH]c1NCc1cc(Br)ccc1O,83.36%
22,CCC(CN1CCCC1)n1cncc1-c1cnn(Cc2ccccc2)c1.Cl (stereo not drawn),116%
23,Cc1ccc(S(=O)(=O)N2CCC3(CC(C(=O)NCC4CC4)=NO3)C2)cc1 (stereo not drawn),-17.63%
24,CC(NC(N)=O)C(=O)NCc1ccnc(Oc2ccc(F)cc2)c1 (stereo not drawn),-14.04%
25,CC(C)c1cc(N2CCSCC2)n2nccc2n1,-0.2231%
26,Cc1cc(C(=O)N2CCCC2)ccc1NCCOCC(F)(F)F,-22.68%
